Source: PubChem BioAssay
The source made the active and inactive calls.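 The calls were made as follows, unless noted: active = inhibition at or above 50% at 10 µM; inactive = inhibition below 50%.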

Key:
[1] = inhibitors of TNFa-induced NFkB p65 translocation, primary screen, imaging, HUVEC, MLSMR starter and 10KST1 sets (AID 438;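 active = inhibition above 20% together with a positive visual image hit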;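 also: compound added about 3h40 before a 20 min TNFalpha stimulation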;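 as to inhibition: signal is the nuclear over cytoplasmic p65 intensity ratio per well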); conditions: HUVEC TNFa-induced p65 nuclear translocation; cell count: measured here: nuclei count (cytotoxicity indicator), at 2.08 µM; inhibition: at 2 µM, stronger effect = higher value, 0% TNFa-plus-vehicle, 100% no-TNFa wells
[2] = inhibitors of mutant huntingtin aggregation, primary screen, imaging, exon1htt(103Q)mCFP cells, high-content imaging (AID 483;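 active = visual image review flags a hit and inhibition of aggregation exceeds 20%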;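 also: compound exposure lasted 3 days before fixation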;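 as to nuclei count: percent of the per-plate median nuclei count of sample wells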); conditions: exon1htt(103Q)mCFP cell line, aggregate imaging, at 2 µM; inhibition of aggregation: stronger effect = higher value; nuclei count: measured here: cell count, toxicity
[3] = inhibitors of E-selectin induction by TNFa, primary screen, imaging, HUVEC, immunofluorescence, MLSMR starter and 10KST1 sets (AID 487;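 active = visually confirmed hit in the image check and inhibition above 20%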;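 as to inhibition: signal is fraction of cell area covered by stained E-selectin grains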;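 as to nuclei count: 100% = median nuclei count of all wells on the same plate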); conditions: HUVEC TNFalpha-induced E-selectin immunofluorescence imaging, at 2 µM; inhibition: stronger effect = higher value; nuclei count: measured here: cell number, toxicity
[4] = target: Voltage-gated potassium channel subunit beta-2 (Rattus norvegicus) (UniProt P62483); test: KvBeta enzyme negative modulators, primary screen, biochemical, NADPH fluorescence (AID 622;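 active = fluorescence slope higher than the sample average by over 3 SD, cut at about -0.22 in these data, passing the limit was not always enough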;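 also: slope of raw intensity against log time taken from 70 to 1610 s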); conditions: recombinant KvBeta, 4-cyanobenzaldehyde reduction, at 10 µM, stronger effect = higher value
[5] = target: Voltage-gated potassium channel subunit beta-2 (Rattus norvegicus) (UniProt P62483); test: KvBeta positive modulators, primary screen, biochemical, NADPH fluorescence (AID 623;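 active = NADPH fluorescence slope more negative than the mean of all samples by about 3 SD, 99.7% confidence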;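 also: fluorescence intensity change per second fitted from 20 to 320 s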); conditions: Recombinant KvBeta, NADPH fluorescence decrease slope, 10 min; at 10 µM; stronger effect = lower value
[6] = target: Alpha-2C adrenergic receptor (Homo sapiens) (UniProt P18825); test: modulators of alpha2C/GIRK thallium flux, primary screen, cell-based, HEK293 alpha2C/GIRK1/2 (AID 624;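 active = fluorescence slope after compound addition differing from the mean of all screened samples at 99.7% confidence, in either direction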;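 also: slope of fluorescence ratio to pre-addition baseline per second over 15 to 24 s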); conditions: thallium flux BTC fluorescence, at 10 µM, actives lie on both sides
[7] = inhibitors of Sendai virus-induced IRF3 signaling, primary screen, TLR/RLR signaling modifier project, cell-based, Sendai virus stimulus, luciferase, 10K MLSCN set (AID 602276); conditions: HEK293 RL24 IRF3 luciferase reporter, at 10 µM, stronger effect = higher value;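 also: firefly luciferase from ISG56 promoter only with Renilla not read in this screen; 0% = Sendai virus plus DMSO and 100% = medium plus DMSO without virus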
[8] = inhibitors of poly I:C-induced TLR3 signaling, primary screen, cell-based, poly I:C stimulus, luciferase, 10K MLSCN set (AID 602277;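 active = inhibition of the reporter signal at or above 50%; inactive = inhibition below 50%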); conditions: HEK293-TLR3 RL24 IRF3 luciferase reporter, at 10 µM, stronger effect = higher value

Sequence of Voltage-gated potassium channel subunit beta-2 (Rattus norvegicus) (P62483 whole entry, looked up): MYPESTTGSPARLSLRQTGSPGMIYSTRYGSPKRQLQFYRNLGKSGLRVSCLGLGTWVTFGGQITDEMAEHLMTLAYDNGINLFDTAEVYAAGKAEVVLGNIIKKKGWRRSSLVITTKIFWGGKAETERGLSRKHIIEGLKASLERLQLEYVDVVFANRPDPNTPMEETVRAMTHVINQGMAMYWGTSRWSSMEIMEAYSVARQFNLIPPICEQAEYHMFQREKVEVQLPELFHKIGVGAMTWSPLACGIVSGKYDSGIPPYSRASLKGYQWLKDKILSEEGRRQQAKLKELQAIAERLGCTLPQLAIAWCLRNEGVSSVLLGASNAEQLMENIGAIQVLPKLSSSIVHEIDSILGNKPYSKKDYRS
Sequence of Alpha-2C adrenergic receptor (Homo sapiens) (P18825 whole entry, looked up): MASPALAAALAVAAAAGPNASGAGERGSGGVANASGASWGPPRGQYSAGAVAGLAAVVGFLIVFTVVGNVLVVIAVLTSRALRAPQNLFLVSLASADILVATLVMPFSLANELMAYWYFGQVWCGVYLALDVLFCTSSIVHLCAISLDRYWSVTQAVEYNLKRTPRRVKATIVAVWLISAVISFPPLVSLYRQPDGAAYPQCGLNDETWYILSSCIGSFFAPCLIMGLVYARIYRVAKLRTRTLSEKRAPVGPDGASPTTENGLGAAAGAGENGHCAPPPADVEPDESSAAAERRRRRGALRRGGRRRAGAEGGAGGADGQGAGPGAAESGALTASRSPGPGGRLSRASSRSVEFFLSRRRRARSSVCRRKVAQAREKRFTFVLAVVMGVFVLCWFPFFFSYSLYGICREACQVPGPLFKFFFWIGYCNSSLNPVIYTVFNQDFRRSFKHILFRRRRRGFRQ

SMILES	cell count [1]	inhibition [1]	inhibition of aggregation [2]	nuclei count [2]	inhibition [3]	nuclei count [3]	fluorescence slope [4]	NADPH fluorescence slope [5]	slope [6]	inhibition [7]	inhibition [8]
CCc1noc(C)c1C(=O)NCCc1ccc(OC)c(OC)c1	395	3.7% (inactive)	-16.2% (inactive)	121%	11.4% (inactive)	96.9%	-0.468 (inactive)	-4.2e-06 (inactive)	0.00531 (inactive)	14.3% (inactive)	19.8% (inactive)
C=CCOC(=O)COc1ccc2c(C)c(C)c(=O)oc2c1C	373	-3.6% (inactive)	-9.6% (inactive)	102%	-22.7% (inactive)	105%	-0.608 (inactive)	-5.7e-06 (inactive)	0.00552 (inactive)	-3.09% (inactive)	3.78% (inactive)
CCN1C(=O)C2(C(C#N)=C(N)Oc3n[nH]c(C(C)C)c32)c2ccccc21 (stereo not drawn)	679	-4.5% (inactive)	-20.7% (inactive)	104%	2.2% (inactive)	97%	-0.485 (inactive)	-3.1e-05 (inactive)	0.005 (inactive)	20.9% (inactive)	21.2% (inactive)
CCOC(=O)c1ccc2[nH]c(C)c(CN3CCN(C)CC3)c(=O)c2c1	332	6.1% (inactive)	11.1% (inactive)	89.7%	20.8% (inactive)	112%	-0.471 (inactive)	-4e-05 (inactive)	0.00513 (inactive)	-4.42% (inactive)	21.9% (inactive)
CC1CCCN(S(=O)(=O)c2coc(C(N)=O)c2)C1 (stereo not drawn)	697	-0.6% (inactive)	-15.4% (inactive)	111%	1.5% (inactive)	95.6%	-0.6 (inactive)	-2.8e-05 (inactive)	0.00651 (inactive)	1.83% (inactive)	25.1% (inactive)
CCOC(=O)NC1(NCc2ccccc2)Oc2ccccc2O1	606	-12.3% (inactive)	9.6% (inactive)	95%	-140% (inactive)	129%	-0.509 (inactive)	9e-05 (inactive)	0.00513 (inactive)	-5.13% (inactive)	-21.2% (inactive)
CC(=O)Nc1sc2c(c1CN1CCN(c3ccccn3)CC1)CCCC2	698	-14.6% (inactive)	5.2% (inactive)	95.6%	54.3% (active)	95.3%	-0.517 (inactive)	-3.7e-05 (inactive)	0.00435 (inactive)	6.55% (inactive)	12.4% (inactive)
CCc1nnc(NC(=O)C2Cc3ccccc3CN2S(=O)(=O)c2cccs2)s1 (stereo not drawn)	521	-10.2% (inactive)	-27.6% (inactive)	116%	-57.1% (inactive)	117%	-0.482 (inactive)	-2.6e-05 (inactive)	0.00706 (inactive)	-21.3% (inactive)	-50.1% (inactive)
O=c1ccc(S(=O)(=O)N2CCC(Cc3ccccc3)CC2)c[nH]1	451	0% (inactive)	-8.8% (inactive)	103%	-15.8% (inactive)	111%	-0.369 (inactive)	-5e-05 (inactive)	0.00726 (inactive)	11.4% (inactive)	31.9% (inactive)
CCN1CCN(c2nc3c(c(=O)[nH]c(=O)n3C)n2CCSc2nc3ccccc3s2)CC1	638	-11.8% (inactive)	-2.9% (inactive)	111%	-45.2% (inactive)	113%	-0.431 (inactive)	-2.8e-05 (inactive)	0.00469 (inactive)	12.2% (inactive)	23.6% (inactive)
Clc1ccc(C2=Nn3c(nnc3-c3n[nH]c4c3CCC4)SC2)cc1Cl	434	3% (inactive)	1.5% (inactive)	101%	19.9% (inactive)	95.9%	-0.498 (inactive)	1.2e-05 (inactive)	0.00652 (inactive)	29.6% (inactive)	33% (inactive)
COc1ccc(Oc2nc(Oc3ccc(OC)cc3)nc(Oc3ccc(OC)cc3)n2)cc1	320	-5.1% (inactive)	-10.7% (inactive)	109%	-4.6% (inactive)	106%	-0.536 (inactive)	-1.9e-06 (inactive)	0.00755 (inactive)	3.19% (inactive)	11.5% (inactive)
COc1ccc(OC)c(Nc2ncnc3c2cnn3-c2ccccc2)c1	334	-6.5% (inactive)	-6.7% (inactive)	111%	-26.3% (inactive)	113%	-0.4 (inactive)	-2.9e-05 (inactive)	0.00524 (inactive)	-14.3% (inactive)	-62.3% (inactive)
O=C(CCc1nc2ccccc2[nH]1)Nc1ccc2c(c1)OCO2	310	-9.6% (inactive)	23.8% (inactive)	111%	-68.2% (inactive)	111%	-0.347 (inactive)	1.4e-05 (inactive)	0.00426 (inactive)	-10.7% (inactive)	-26.2% (inactive)
COc1ccccc1N1C(=O)c2ccccc2NC1c1ccncc1 (stereo not drawn)	427	5.6% (inactive)	-20.4% (inactive)	103%	-456% (inactive)	163%	-0.437 (inactive)	-0.000349 (inactive)	0.00578 (inactive)	-1.3% (inactive)	5.74% (inactive)
COc1ccccc1CNC(=O)N[C@@H](Cc1ccccc1)C(=O)O	602	0.9% (inactive)	-15.9% (inactive)	107%	31.9% (inactive)	99.5%	-0.6 (inactive)	-5.1e-05 (inactive)	0.00621 (inactive)	12.8% (inactive)	22.6% (inactive)
CCOc1cccc(C(=O)N(Cc2ccc(F)cc2)C2CCS(=O)(=O)C2)c1 (stereo not drawn)	461	9.3% (inactive)	-23.1% (inactive)	92.3%	-116% (inactive)	219%	-0.415 (inactive)	-3.8e-05 (inactive)	0.0041 (inactive)	14.6% (inactive)	40.1% (inactive)
Cc1oc(-c2cccc(Cl)c2)nc1CN1CCC(C(=O)N2CCN(c3ccccc3F)CC2)CC1	780	-0.6% (inactive)	-4% (inactive)	77.7%	-73.6% (inactive)	108%	-0.552 (inactive)	-2.2e-05 (inactive)	0.00639 (inactive)	-0.341% (inactive)	-26% (inactive)
CCOc1ccc(Cn2nnc(C(=O)NCc3ccc(OC)cc3)c2N)cc1	509	-1.3% (inactive)	15.4% (inactive)	72.5%	-22.4% (inactive)	100%	-0.536 (inactive)	-2.2e-06 (inactive)	0.00681 (inactive)	17.5% (inactive)	30.1% (inactive)
CCOC(=O)C(NC(C)=O)(NS(=O)(=O)c1ccccc1)C(F)(F)F (stereo not drawn)	537	-2.4% (inactive)	18.4% (inactive)	88.5%	39.5% (inactive)	90.8%	-0.616 (inactive)	5.2e-06 (inactive)	0.00712 (inactive)	10.5% (inactive)	14.2% (inactive)
Cc1csc(NC(=O)CSc2nnc(Cc3cccn3C)n2-c2ccc(F)cc2)n1	688	-3.4% (inactive)	12.8% (inactive)	74%	-48.6% (inactive)	105%	-0.57 (inactive)	2e-05 (inactive)	0.00588 (inactive)	-11.3% (inactive)	8.94% (inactive)
CCCCCn1c(CN2CCN(C)CC2)nc2c1c(=O)n(C)c(=O)n2C	521	-1.4% (inactive)	-17.1% (inactive)	95.8%	0.3% (inactive)	93.2%	-0.571 (inactive)	-3e-06 (inactive)	0.00637 (inactive)	1.18% (inactive)	43.6% (inactive)
O=C(Nc1ccc2snnc2c1)N1CCN(c2ccccc2)CC1	454	1.6% (inactive)	0.7% (inactive)	101%	0.3% (inactive)	117%	-0.425 (inactive)	7.2e-06 (inactive)	0.00518 (inactive)	4.94% (inactive)	-57.8% (inactive)
CCOc1ccccc1NC(=O)NC1CCN(CC(=O)Nc2ccc3c(c2)OCCO3)CC1	285	-4.8% (inactive)	2% (inactive)	115%	-0.8% (inactive)	87.4%	-0.499 (inactive)	4.9e-05 (inactive)	0.00583 (inactive)	19.4% (inactive)	26.5% (inactive)
Cc1noc(C)c1C(=O)Nc1ccc(Cl)cc1C(F)(F)F	327	-13.5% (inactive)	1.7% (inactive)	99.5%	-6% (inactive)	102%	-0.625 (inactive)	-1e-05 (inactive)	0.0031 (inactive)	17.2% (inactive)	18% (inactive)
O=C(NCCSc1c[nH]c2ccccc12)c1ccc(Br)o1	564	3.9% (inactive)	-4.5% (inactive)	114%	-35.7% (inactive)	113%	-0.559 (inactive)	-4.4e-05 (inactive)	0.00687 (inactive)	6.55% (inactive)	-6.47% (inactive)
Cc1nn(C)c(C)c1S(=O)(=O)N1CCCC(C(=O)N2CCN(c3ccc(Cl)cc3)CC2)C1 (stereo not drawn)	288	-3.9% (inactive)	-45.6% (inactive)	94.8%	-270% (inactive)	85.9%	-0.591 (inactive)	-1.7e-05 (inactive)	0.00589 (inactive)	11.1% (inactive)	11.6% (inactive)
CC(C)c1nnc(NC(=O)c2ccc(N3C(=O)CCC3=O)cc2)s1	627	-8% (inactive)	13.9% (inactive)	110%	-36.4% (inactive)	119%	-0.407 (inactive)	9.4e-07 (inactive)	0.00608 (inactive)	4.17% (inactive)	-7.88% (inactive)
